# PubChem BioAssay (Tox21)
# Activity calls are given as the source filed them. Entries that show only a call come without a potency. Unless noted, calls follow the shape of the dose curve; as a rule, active = well fitted curve in the direction sought with a large enough effect in the repeat runs; inconclusive = weak or mixed curves; inactive = flat fitted curve, though single readings scatter.
# Test system: not listed separately
# Test: qHTS assay to test for compound auto fluorescence at 535 nm (green) in HepG2 cell free culture (AID 720686)
# Conditions: Cell-free medium, green autofluorescence 485/535 nm; series mostly up to 91.3 µM
Compound,outcome,"fluorescence, % of fluorescein control"
C=C(C)C(=O)NCCC[N+](C)(C)C,inactive,–
Cc1ccc(Nc2ccc(O)c3c2C(=O)c2ccccc2C3=O)cc1,inactive,–
CCCCCOC(=O)Nc1nc(=O)n([C@@H]2O[C@H](C)[C@@H](O)[C@H]2O)cc1F,inactive,–
COc1cc(C)cc(O)c1,inactive,–
CN(C)N=Nc1ccccc1,inactive,–
C(=C(c1ccccc1)c1ccccc1)c1ccccc1,inactive,–
C=C(C)C(=O)OCCCCCCCCCCCCCCCCCC,–,-0.0135% [at 18.6 µM] (inactive)
COC(=O)[C@H]1[C@H]2C[C@@H]3c4[nH]c5cc(OC)ccc5c4CCN3C[C@H]2C[C@@H](OC(=O)COc2ccc(OC)cc2)[C@@H]1OC,inactive,–
Nc1cc(N)cc(C(=O)O)c1,inactive,–
COc1cccc(Br)c1,inactive,–
C1CCCCCCCCCCC1,–,-0.0289% [at 18.6 µM] (inactive)
CC(O)CN(CCCN(C)C)CCCN(C)C (configuration not stated),inactive,–
CCCC(=O)O[C@]1(C(=O)CCl)[C@@H](C)C[C@H]2[C@@H]3CCC4=CC(=O)C=C[C@]4(C)[C@@]3(F)C(=O)C[C@@]21C,inactive,–
CC(C)=CC(=O)O,inactive,–
CC/C=C\CCCCO,inactive,–
CC(C)(O)C(=O)c1ccc(OCCO)cc1,inactive,–
NC(=O)CCCCC1CCSS1 (configuration not stated),inactive,–
CCC(=O)c1cccc(Cl)c1,inactive,–
OC1OC[C@@H](O)[C@H](O)[C@H]1O (some centres not stated),inactive,–
OCCCCCCO,inactive,–
OCC(CO)(CO)COCC(CO)(CO)CO,inactive,–
CC12CCC(CC1=O)C2(C)C (configuration not stated),inactive,–
O=S(=O)(c1cccc2cnccc12)N1CCCNCC1,inactive,–
CNc1ncnc2nc[nH]c12,inactive,–
COc1ccc(N=[N+]([O-])c2ccc(OC)cc2)cc1,inactive,–

# Test system: not listed separately
# Test: qHTS assay to test for compound auto fluorescence at 460 nm (blue) in HepG2 cells (AID 720687)
# Conditions: autofluorescence 405/460 nm, 1 h; series mostly up to 91.3 µM
# Summary of the method: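 HepG2 cells in MEM with 10% FBS, attached overnight at 37 C, were exposed to compound or DMSO for 1 hr at 37 C, 5% CO2. Blue fluorescence was read at 405/460 nm, with triamterene as reference fluorophore.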
Compound,Potency,"fluorescence, % of fluorescent control"
C#CC(O)C(CC)CCCC (configuration not stated),inactive,–
C=C(C)C(=O)NCCC[N+](C)(C)C,inactive,–
Cc1ccc(Nc2ccc(O)c3c2C(=O)c2ccccc2C3=O)cc1,inactive,–
CCCCCOC(=O)Nc1nc(=O)n([C@@H]2O[C@H](C)[C@@H](O)[C@H]2O)cc1F,inactive,–
COc1cc(C)cc(O)c1,inactive,–
CCCCCCOC(=O)CC(CC(=O)OCCCCCC)(OC(=O)CCC)C(=O)OCCCCCC,inactive,–
N#CCc1ccccc1[N+](=O)[O-],inactive,–
C(=C(c1ccccc1)c1ccccc1)c1ccccc1,inactive,–
C=C(C)C(=O)OCCCCCCCCCCCCCCCCCC,–,0.214% [at 18.6 µM] (inactive)
COC(=O)[C@H]1[C@H]2C[C@@H]3c4[nH]c5cc(OC)ccc5c4CCN3C[C@H]2C[C@@H](OC(=O)COc2ccc(OC)cc2)[C@@H]1OC,inactive,–
Nc1cc(N)cc(C(=O)O)c1,inactive,–
COc1cccc(Br)c1,inactive,–
C1CCCCCCCCCCC1,–,-0.112% [at 18.6 µM] (inactive)
CC(O)CN(CCCN(C)C)CCCN(C)C (configuration not stated),inactive,–
CCCC(=O)O[C@]1(C(=O)CCl)[C@@H](C)C[C@H]2[C@@H]3CCC4=CC(=O)C=C[C@]4(C)[C@@]3(F)C(=O)C[C@@]21C,inactive,–
CC(C)=CC(=O)O,inactive,–

Compound,Potency,"fluorescence, % of fluorescent control"
CC(C)(O)C(=O)c1ccc(OCCO)cc1,inactive,–
NC(=O)CCCCC1CCSS1 (configuration not stated),inactive,–
COC(=O)CCCCCCCCC(=O)OC,inactive,–
Cc1nccn1CC1CCc2c(c3ccccc3n2C)C1=O (configuration not stated),inactive,–
CCC(=O)c1cccc(Cl)c1,inactive,–
C=CCn1c(=O)n([C@@H]2O[C@H](CO)[C@@H](O)[C@H]2O)c2nc(N)[nH]c(=O)c21,inactive,–
Fc1ccccc1-c1ccccc1,inactive,–
OC1OC[C@@H](O)[C@H](O)[C@H]1O (some centres not stated),inactive,–
NC(=S)Nc1cccc2ccccc12,–,-0.0944% [at 3.72 µM] (inactive)
OCCCCCCO,inactive,–
CCCOc1ccccc1-c1nc2n[nH]nc2c(=O)[nH]1,inactive,–
CC12CCC(CC1=O)C2(C)C (configuration not stated),inactive,–
O=S(=O)(c1cccc2cnccc12)N1CCCNCC1,inactive,–
CNc1ncnc2nc[nH]c12,inactive,–
COc1ccc(N=[N+]([O-])c2ccc(OC)cc2)cc1,inactive,–

# Target: Glucocorticoid receptor (Homo sapiens) (UniProt P04150)
# Test: qHTS assay to identify small molecule agonists of the glucocorticoid receptor (GR) signaling pathway (AID 720691; active = well fitted activation curve with a large enough effect in the signal ratio in the repeat runs, not every such curve was filed as active; inconclusive = weak or mixed curves, or effect the other way; inactive = no such curve, though single readings can be large or run the other way; the % refers to the signal ratio; also: potency is read from the fitted curve at half-maximal effect)
# Conditions: GR-bla HeLa, beta-lactamase reporter ratio, 18 h; series mostly up to 62.4 µM
# Summary of the method: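 Measures GR pathway activation through a GRE-beta-lactamase reporter stably integrated in HeLa cells, with 18 h compound treatment at 37 C and fluorescence detection using a FRET substrate.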
# Glucocorticoid receptor (Homo sapiens), sequence (P04150 whole entry, looked up): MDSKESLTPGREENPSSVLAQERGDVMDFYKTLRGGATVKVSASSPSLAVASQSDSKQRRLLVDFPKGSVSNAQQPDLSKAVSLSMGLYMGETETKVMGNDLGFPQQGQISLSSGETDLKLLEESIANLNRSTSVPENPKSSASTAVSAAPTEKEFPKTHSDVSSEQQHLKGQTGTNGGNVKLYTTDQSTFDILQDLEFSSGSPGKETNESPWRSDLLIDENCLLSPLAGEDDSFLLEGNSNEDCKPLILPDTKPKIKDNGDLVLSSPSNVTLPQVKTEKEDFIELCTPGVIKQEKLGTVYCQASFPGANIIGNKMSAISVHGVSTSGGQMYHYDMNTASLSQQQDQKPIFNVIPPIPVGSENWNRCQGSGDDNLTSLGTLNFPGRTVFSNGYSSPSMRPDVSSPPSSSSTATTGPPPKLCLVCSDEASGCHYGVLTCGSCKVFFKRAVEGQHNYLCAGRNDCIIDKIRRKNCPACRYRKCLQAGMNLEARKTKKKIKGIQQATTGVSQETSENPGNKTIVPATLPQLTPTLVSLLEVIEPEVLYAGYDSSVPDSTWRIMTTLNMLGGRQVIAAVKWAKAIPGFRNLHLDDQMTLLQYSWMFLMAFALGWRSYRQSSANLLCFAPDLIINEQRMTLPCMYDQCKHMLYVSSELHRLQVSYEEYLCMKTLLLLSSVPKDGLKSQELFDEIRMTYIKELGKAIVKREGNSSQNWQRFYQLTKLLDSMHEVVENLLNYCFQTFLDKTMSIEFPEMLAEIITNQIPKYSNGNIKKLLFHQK
row,Compound,Potency
1,C=C(C)C(=O)NCCC[N+](C)(C)C,inactive
2,COc1cc(C)cc(O)c1,inactive
3,CCCCCCOC(=O)CC(CC(=O)OCCCCCC)(OC(=O)CCC)C(=O)OCCCCCC,inactive
4,C=C(C)C(=O)OCCCCCCCCCCCCCCCCCC,inactive
5,CCCCNc1ccccc1,inactive
6,Nc1cc(N)cc(C(=O)O)c1,inactive
7,CC(O)CN(CCCN(C)C)CCCN(C)C (configuration not stated),inactive
8,CCCC(=O)O[C@]1(C(=O)CCl)[C@@H](C)C[C@H]2[C@@H]3CCC4=CC(=O)C=C[C@]4(C)[C@@]3(F)C(=O)C[C@@]21C,23.9 nM [inconclusive] (active)
9,NC(=O)CCCCC1CCSS1 (configuration not stated),inactive
10,CN(C)C(=O)C(CCN1CCC(O)(c2ccc(Cl)cc2)CC1)(c1ccccc1)c1ccccc1,inactive
11,Cc1nccn1CC1CCc2c(c3ccccc3n2C)C1=O (configuration not stated),inactive
12,CCC(=O)c1cccc(Cl)c1,inactive
13,Fc1ccccc1-c1ccccc1,inactive
14,CCCOc1ccccc1-c1nc2n[nH]nc2c(=O)[nH]1,inactive
15,CC12CCC(CC1=O)C2(C)C (configuration not stated),inactive
16,COc1ccc(N=[N+]([O-])c2ccc(OC)cc2)cc1,inactive
